This is an account of results in publication PMC5540273 (PLoS ONE, 2017).

Some test systems named below: EPHA4; EPHA5; EPHA6; EPHA7; EPHA8; EPHB1; EPHB2; EPHB3; EPHB4; EPHB6.
What all share (settings): n = 1
The mark [1] stands for this setting: concentration: 1 μM,replicates: in singlicate, 1 µM.
The mark [2] stands for this setting: concentration: 1 μM, replicates: in singlicate.

“And” between values parts separate entries of the source, which are not always exact repeats. Equal entries are not always repeated. Where two headings read alike, the source gives them in different places.
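Further: KINOMEscan kinase panel screen.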

In the case of `Cc1ccc(NC(=O)Nc2cccc(C(F)(F)F)c2)cc1` [GSK955403], the “%Inh” value was 6% in the assay on EPHA4 (1 µM); 0% with EPHA5 (1 µM); 0% with EPHA6 (1 µM); 2% in the assay on EPHA7 (1 µM); 3% in the assay on EPHA8 (1 µM); 5% in the assay on EPHB1 (1 µM). The “%Inh” value with EPHB2 (1 µM) was 3%; with EPHB3 (1 µM), 0%; in the assay on EPHB4 (1 µM), 0%; with EPHB6 (1 µM) it was 21%.
Regarding `CSc1nn2c(=O)cc(N3CCOCC3)nc2n1Cc1cccc(C(F)(F)F)c1C` [GSK2363608], the “%Inh” value in the assay with EPHA4 (setting [1]) was 2% and 23%; with EPHA5 (setting [2]) it was 0%; in the assay with EPHA6 (setting [1]) it was 0% and 12%; in the assay with EPHA7 (setting [1]) it was 8% and 6%; in the assay on EPHA8 (setting [1]), 0% and 18%; in the assay with EPHB1 (setting [1]), 0% and 9%. Further, the “%Inh” value in the assay on EPHB2 (setting [2]) is 0%; with EPHB3 (setting [1]), 3% and 28%; in the assay on EPHB4 (setting [1]), 13% and 17%; in the assay with EPHB6 (setting [1]), 29% and 12%.
Consider `COc1ccc(C2=C(Nc3cccc(C(=O)O)c3)C(=O)NC2=O)cc1` [SB-390765], for which the “%Inh” value was determined as 21% in the assay with EPHA4 (setting [2]); 7% with EPHA5 (setting [2]); 16% in the assay with EPHA6 (setting [2]); 0% with EPHA7 (setting [2]); 10% with EPHA8 (setting [2]); 5% with EPHB1 (setting [2]). For the same molecule, the “%Inh” value with EPHB2 (setting [2]) was 9%; in the assay with EPHB3 (setting [2]), 20%; with EPHB4 (setting [2]) it was 9%; with EPHB6 (setting [2]) it was 19%.
Take `NC(=O)c1nnc2ccccc2c1N`: the “%Inh” value in the assay on EPHA4 (setting [2]) was found to be 1%; in the assay on EPHA5 (setting [2]), 10%; in the assay on EPHA6 (setting [2]), 0%; in the assay on EPHA7 (setting [2]), 0%; in the assay on EPHA8 (setting [2]), 0%; with EPHB1 (setting [2]), 0%. Also, the “%Inh” value is 13% in the assay with EPHB2 (setting [2]), 0% in the assay on EPHB3 (setting [2]), 19% with EPHB4 (setting [2]) and 9% with EPHB6 (setting [2]).
For the molecule `O=C(Nc1n[nH]c2cc(-c3cccc(F)c3F)ccc12)C1CC1` [SB-733894], the “%Inh” value in the assay with EPHA4 (setting [2]) is 1%; in the assay on EPHA5 (setting [2]) it was 0%; in the assay with EPHA6 (setting [2]), 0%; in the assay on EPHA7 (setting [2]), 0%; with EPHA8 (setting [2]) it was 0%; in the assay with EPHB1 (setting [2]), 0%. In addition, the “%Inh” value with EPHB2 (setting [2]) is on record as 20%; with EPHB3 (setting [2]), 10%; with EPHB4 (setting [2]), 62%; with EPHB6 (setting [2]) it was 31%.
For the molecule `Cl.c1ccc(-c2n[nH]cc2-c2ccnc(-c3ccc(CN4CCOCC4)cc3)c2)nc1` [GW776245], the “%Inh” value is given as 16% in the assay on EPHA4 (setting [2]); 11% in the assay on EPHA5 (setting [2]); 5% in the assay with EPHA6 (setting [2]); 15% with EPHA7 (setting [2]); 19% in the assay on EPHA8 (setting [2]); 10% with EPHB1 (setting [2]). In addition, the “%Inh” value is 30% in the assay with EPHB2 (setting [2]), 13% with EPHB3 (setting [2]), 17% in the assay on EPHB4 (setting [2]) and 0% in the assay with EPHB6 (setting [2]).
In the case of `O=C(Nc1ccccc1)Nc1cccc(Oc2ccc3nccn3n2)c1`, the “%Inh” value with EPHA4 (setting [2]), in the assay on EPHA5 (setting [2]), in the assay with EPHA6 (setting [2]), in the assay on EPHA7 (setting [2]), in the assay on EPHA8 (setting [2]) and with EPHB1 (setting [2]) was 0% each time. Moreover, the “%Inh” value in the assay with EPHB2 (setting [2]) amounted to 3%; in the assay on EPHB3 (setting [2]), 0%; in the assay with EPHB4 (setting [2]), 10%; in the assay with EPHB6 (setting [2]) it was 9%.
Turning to `CCCc1ccc(S(=O)(=O)NC2CCN(c3ccnc(Nc4ccc(F)cc4)n3)C2)cc1` (stereo not drawn) [GSK1379715], the “%Inh” value in the assay on EPHA4 (setting [2]) was 13%; in the assay with EPHA5 (setting [2]), 0%; with EPHA6 (setting [2]), 6%; in the assay with EPHA7 (setting [2]), 2%; in the assay on EPHA8 (setting [2]) it was 23%; in the assay on EPHB1 (setting [2]) it was 0%. Besides, the “%Inh” value is recorded as 6% in the assay on EPHB2 (setting [2]), 15% in the assay on EPHB3 (setting [2]), 15% with EPHB4 (setting [2]) and 2% with EPHB6 (setting [2]).
As for `CC1=C(C(=O)Nc2cc3cn[nH]c3cc2F)C(c2ccc(C(F)(F)F)cc2)CC(=O)N1` (stereo not drawn) [GSK429286], the “%Inh” value came out at 4% in the assay on EPHA4 (setting [2]); 0% with EPHA5 (setting [2]); 12% in the assay with EPHA6 (setting [2]); 11% in the assay on EPHA7 (setting [2]); 23% in the assay with EPHA8 (setting [2]); 3% with EPHB1 (setting [2]). For the same molecule, the “%Inh” value with EPHB2 (setting [2]) came out at 10%; with EPHB3 (setting [2]), 21%; in the assay with EPHB4 (setting [2]), 10%; with EPHB6 (setting [2]), 17%.
As to `Cc1cccc(-c2nc(Nc3cccc(C(N)=O)c3)c3ccccc3n2)n1` [GW876019], the “%Inh” value in the assay with EPHA4 (setting [2]) came out at 10%; with EPHA5 (setting [2]), 0%; with EPHA6 (setting [2]) it was 0%; in the assay on EPHA7 (setting [2]), 3%; in the assay with EPHA8 (setting [2]) it was 7%; in the assay with EPHB1 (setting [2]), 9%. In addition, the “%Inh” value came to 8% in the assay on EPHB2 (setting [2]), 15% with EPHB3 (setting [2]), 50% with EPHB4 (setting [2]) and 0% in the assay on EPHB6 (setting [2]).
Turning to `Cn1cncc1-c1ccc2ncnc(Nc3ccc(OCc4ccccc4)cc3)c2c1` [GW320571], the “%Inh” value is given as 13% with EPHA4 (setting [2]); 2% in the assay on EPHA5 (setting [2]); 19% with EPHA6 (setting [2]); 1% in the assay on EPHA7 (setting [2]); 12% with EPHA8 (setting [2]); 6% with EPHB1 (setting [2]). The “%Inh” value in the assay with EPHB2 (setting [2]) is listed as 0%; in the assay with EPHB3 (setting [2]), 23%; in the assay with EPHB4 (setting [2]), 8%; with EPHB6 (setting [2]), 3%.
For the molecule `Cc1cc(-c2ccc3c(c2)CC[C@@H](N[C@@H](C)c2ccccc2)C3)cnc1N.Cl` [GW412617], the “%Inh” value in the assay with EPHA4 (setting [2]) came to 13%; in the assay with EPHA5 (setting [2]), 1%; in the assay with EPHA6 (setting [2]), 10%; with EPHA7 (setting [2]), 0%; in the assay on EPHA8 (setting [2]) it was 8%; in the assay on EPHB1 (setting [2]), 9%. In addition, the “%Inh” value in the assay on EPHB2 (setting [2]) is recorded as 0%; in the assay on EPHB3 (setting [2]) it was 9%; in the assay with EPHB4 (setting [2]), 11%; in the assay with EPHB6 (setting [2]), 48%.
As to `Cn1ccc2ncnc(Oc3cccc(C(=O)Nc4ccccc4)c3)c21`, the “%Inh” value in the assay on EPHA4 (setting [2]) is 4%; in the assay with EPHA5 (setting [2]), 16%; in the assay on EPHA6 (setting [2]) it was 0%; with EPHA7 (setting [2]), 0%; with EPHA8 (setting [2]) it was 0%; in the assay with EPHB1 (setting [2]), 0%. For the same molecule, the “%Inh” value is 0% in the assay on EPHB2 (setting [2]), 0% with EPHB3 (setting [2]), 9% in the assay on EPHB4 (setting [2]) and 0% in the assay on EPHB6 (setting [2]).
For the molecule `Cc1cccc(-c2cc(Nc3ccncc3)c3ccccc3n2)n1` [GSK223675], the “%Inh” value came out at 0% in the assay on EPHA4 (setting [2]); 0% with EPHA5 (setting [2]); 0% in the assay on EPHA6 (setting [2]); 0% in the assay on EPHA7 (setting [2]); 0% with EPHA8 (setting [2]); 4% in the assay on EPHB1 (setting [2]). In addition, the “%Inh” value in the assay on EPHB2 (setting [2]) is 0%; with EPHB3 (setting [2]), 0%; with EPHB4 (setting [2]), 0%; in the assay with EPHB6 (setting [2]), 25%.
For the molecule `CC(=O)Nc1nc2cnc(Nc3cc(NC(=O)c4cccc(CCC#N)c4)ccc3C)nc2s1`, the “%Inh” value in the assay with EPHA4 (setting [2]) stood at 16%; in the assay with EPHA5 (setting [2]), 6%; with EPHA6 (setting [2]), 27%; in the assay with EPHA7 (setting [2]), 10%; in the assay on EPHA8 (setting [2]), 16%; in the assay on EPHB1 (setting [2]), 6%. Besides, the “%Inh” value is 24% with EPHB2 (setting [2]), 14% in the assay with EPHB3 (setting [2]), 19% in the assay with EPHB4 (setting [2]) and 45% in the assay with EPHB6 (setting [2]).
Take `Cc1ccc(C(=O)Nc2ccc(Nc3ccnc4cc(-c5ccccn5)ccc34)cc2O)cc1.Cl` [GW440146]: the “%Inh” value worked out at 0% with EPHA4 (setting [2]); 0% in the assay with EPHA5 (setting [2]); 0% with EPHA6 (setting [2]); 4% in the assay on EPHA7 (setting [2]); 10% with EPHA8 (setting [2]); 5% in the assay on EPHB1 (setting [2]). For the same molecule, the “%Inh” value in the assay on EPHB2 (setting [2]) is reported as 14%; with EPHB3 (setting [2]), 0%; with EPHB4 (setting [2]), 0%; in the assay on EPHB6 (setting [2]), 48%.
Take `Cc1nnc(-c2ccc3occ(-c4ccc(S(C)=O)cc4)c3c2)[nH]1` (stereo not drawn): the “%Inh” value in the assay on EPHA4 (setting [2]) is reported as 24%; in the assay with EPHA5 (setting [2]), 10%; in the assay on EPHA6 (setting [2]), 34%; in the assay on EPHA7 (setting [2]), 7%; in the assay with EPHA8 (setting [2]), 6%; with EPHB1 (setting [2]), 0%. The “%Inh” value in the assay on EPHB2 (setting [2]) is listed as 16%; in the assay with EPHB3 (setting [2]) it was 17%; with EPHB4 (setting [2]), 16%; in the assay with EPHB6 (setting [2]), 13%.
Take `O=C1NC(=O)C(N2CCc3ccccc32)=C1c1ccccc1Cl` [SB-373598]: the “%Inh” value with EPHA4 (setting [2]) was found to be 24%; in the assay on EPHA5 (setting [2]), 0%; in the assay on EPHA6 (setting [2]), 18%; in the assay with EPHA7 (setting [2]), 18%; in the assay with EPHA8 (setting [2]), 36%; in the assay on EPHB1 (setting [2]), 9%. Also, the “%Inh” value is on record as 0% in the assay with EPHB2 (setting [2]), 14% in the assay on EPHB3 (setting [2]), 20% in the assay with EPHB4 (setting [2]) and 31% in the assay on EPHB6 (setting [2]).
